Laboratory results from the supplement of paper PMC7411054.

Experiments:
Test in all cases: phenotypically active (imaging signature differs from DMSO and reproducible) at any of 0.3-9 uM (binary (1 = active, 0 = inactive)); higher = active
Conditions in all cases: treatment time: 24 h
A549-ACTB-RAB5A = tested on: A549-ACTB-RAB5A
Outline: (§1)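 Four wells per concentration (0.3, 1, 3 or 9 µM) were treated for 24 h in each of fifteen gene-edited reporter lines from A549, HepG2 and WPMY1 cells, then imaged live. After normalising live-cell features to solvent control wells, deviation was defined as ≥3 of 4 wells lying past the 95th percentile of control Euclidean distances. Reproducibility was defined as a median replicate Pearson correlation above the 95th percentile of non-replicates. Both had to hold for phenotypic activity.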

A549-CANX-COX4 = tested on: A549-CANX-COX4
Outline: as §1

A549-GM130-SQSTM1 = tested on: A549-GM130-SQSTM1
Outline: as §1

A549-TP53BP1-CLTA = tested on: A549-TP53BP1-CLTA
Outline: as §1

A549-TUBA1B-RELA = tested on: A549-TUBA1B-RELA
Outline: as §1

HepG2-ACTB-RAB5A = tested on: HepG2-ACTB-RAB5A
Outline: as §1

HepG2-CANX-COX4 = tested on: HepG2-CANX-COX4
Outline: as §1

HepG2-GM130-SQSTM1 = tested on: HepG2-GM130-SQSTM1
Outline: as §1

HepG2-TP53BP1-CLTA = tested on: HepG2-TP53BP1-CLTA
Outline: as §1

HepG2-TUBA1B-RELA = tested on: HepG2-TUBA1B-RELA
Outline: as §1

WPMY1-ACTB-RAB5A = tested on: WPMY1-ACTB-RAB5A
Outline: as §1

WPMY1-CANX-COX4 = tested on: WPMY1-CANX-COX4
Outline: as §1

WPMY1-GM130-SQSTM1 = tested on: WPMY1-GM130-SQSTM1
Outline: as §1

WPMY1-TP53BP1-CLTA = tested on: WPMY1-TP53BP1-CLTA
Outline: as §1

WPMY1-TUBA1B-RELA = tested on: WPMY1-TUBA1B-RELA
Outline: as §1

Measured: phenotypically active

N[C@@H](CSC(c1ccccc1)(c1ccccc1)c1ccccc1)C(=O)O [S-Trityl-L-cysteine]
inactive: A549-ACTB-RAB5A 0 | A549-CANX-COX4 0 | A549-GM130-SQSTM1 0 | A549-TP53BP1-CLTA 0 | A549-TUBA1B-RELA 0 | HepG2-ACTB-RAB5A 0 | HepG2-CANX-COX4 0 | HepG2-GM130-SQSTM1 0 | HepG2-TP53BP1-CLTA 0 | HepG2-TUBA1B-RELA 0 | WPMY1-ACTB-RAB5A 0 | WPMY1-CANX-COX4 0 | WPMY1-GM130-SQSTM1 0 | WPMY1-TP53BP1-CLTA 0 | WPMY1-TUBA1B-RELA 0

COc1ccc(C(=O)Nc2sc3c(c2C(N)=O)CCCC3)cc1OC
inactive: A549-ACTB-RAB5A 0 | A549-CANX-COX4 0 | A549-GM130-SQSTM1 0 | A549-TP53BP1-CLTA 0 | A549-TUBA1B-RELA 0 | HepG2-ACTB-RAB5A 0 | HepG2-CANX-COX4 0 | HepG2-GM130-SQSTM1 0 | HepG2-TP53BP1-CLTA 0 | HepG2-TUBA1B-RELA 0 | WPMY1-ACTB-RAB5A 0 | WPMY1-CANX-COX4 0 | WPMY1-GM130-SQSTM1 0 | WPMY1-TP53BP1-CLTA 0 | WPMY1-TUBA1B-RELA 0

COc1ccc(C(=O)C2CCN(CC(=O)N(Cc3nc4c(c(=O)[nH]3)COCC4)CC3CC3)CC2)cc1
inactive: A549-ACTB-RAB5A 0 | A549-CANX-COX4 0 | A549-GM130-SQSTM1 0 | A549-TP53BP1-CLTA 0 | A549-TUBA1B-RELA 0 | HepG2-ACTB-RAB5A 0 | HepG2-CANX-COX4 0 | HepG2-GM130-SQSTM1 0 | HepG2-TP53BP1-CLTA 0 | HepG2-TUBA1B-RELA 0 | WPMY1-ACTB-RAB5A 0 | WPMY1-CANX-COX4 0 | WPMY1-GM130-SQSTM1 0 | WPMY1-TP53BP1-CLTA 0 | WPMY1-TUBA1B-RELA 0

CN(C)CCc1c[nH]c2ccc(Cn3cncn3)cc12 [rizatriptan]
inactive: A549-ACTB-RAB5A 0 | A549-CANX-COX4 0 | A549-GM130-SQSTM1 0 | A549-TP53BP1-CLTA 0 | A549-TUBA1B-RELA 0 | HepG2-ACTB-RAB5A 0 | HepG2-CANX-COX4 0 | HepG2-GM130-SQSTM1 0 | HepG2-TP53BP1-CLTA 0 | HepG2-TUBA1B-RELA 0 | WPMY1-ACTB-RAB5A 0 | WPMY1-CANX-COX4 0 | WPMY1-GM130-SQSTM1 0 | WPMY1-TP53BP1-CLTA 0 | WPMY1-TUBA1B-RELA 0

CC(c1cc2ccccc2s1)N(O)C(N)=O (stereo not given) [zileuton]
inactive: A549-ACTB-RAB5A 0 | A549-CANX-COX4 0 | A549-GM130-SQSTM1 0 | A549-TP53BP1-CLTA 0 | A549-TUBA1B-RELA 0 | HepG2-ACTB-RAB5A 0 | HepG2-CANX-COX4 0 | HepG2-GM130-SQSTM1 0 | HepG2-TP53BP1-CLTA 0 | HepG2-TUBA1B-RELA 0 | WPMY1-ACTB-RAB5A 0 | WPMY1-CANX-COX4 0 | WPMY1-GM130-SQSTM1 0 | WPMY1-TP53BP1-CLTA 0 | WPMY1-TUBA1B-RELA 0

O=c1[nH]cnc2[nH]ncc12 [Allopurinol]
inactive: A549-ACTB-RAB5A 0 | A549-CANX-COX4 0 | A549-GM130-SQSTM1 0 | A549-TP53BP1-CLTA 0 | A549-TUBA1B-RELA 0 | HepG2-ACTB-RAB5A 0 | HepG2-CANX-COX4 0 | HepG2-GM130-SQSTM1 0 | HepG2-TP53BP1-CLTA 0 | HepG2-TUBA1B-RELA 0 | WPMY1-ACTB-RAB5A 0 | WPMY1-CANX-COX4 0 | WPMY1-GM130-SQSTM1 0 | WPMY1-TP53BP1-CLTA 0 | WPMY1-TUBA1B-RELA 0

CC1(COc2ccc(CC3SC(=O)NC3=O)cc2)CCCCC1 (stereo not given) [Ciglitazone]
inactive: A549-ACTB-RAB5A 0 | A549-CANX-COX4 0 | A549-GM130-SQSTM1 0 | A549-TP53BP1-CLTA 0 | A549-TUBA1B-RELA 0 | HepG2-ACTB-RAB5A 0 | HepG2-CANX-COX4 0 | HepG2-GM130-SQSTM1 0 | HepG2-TP53BP1-CLTA 0 | HepG2-TUBA1B-RELA 0 | WPMY1-ACTB-RAB5A 0 | WPMY1-CANX-COX4 0 | WPMY1-GM130-SQSTM1 0 | WPMY1-TP53BP1-CLTA 0 | WPMY1-TUBA1B-RELA 0

O=C(O)C(CO)c1ccccc1 (stereo not given) [Tropic acid]
inactive: A549-ACTB-RAB5A 0 | A549-CANX-COX4 0 | A549-GM130-SQSTM1 0 | A549-TP53BP1-CLTA 0 | A549-TUBA1B-RELA 0 | HepG2-ACTB-RAB5A 0 | HepG2-CANX-COX4 0 | HepG2-GM130-SQSTM1 0 | HepG2-TP53BP1-CLTA 0 | HepG2-TUBA1B-RELA 0 | WPMY1-ACTB-RAB5A 0 | WPMY1-CANX-COX4 0 | WPMY1-GM130-SQSTM1 0 | WPMY1-TP53BP1-CLTA 0 | WPMY1-TUBA1B-RELA 0

Cc1ncc([N+](=O)[O-])n1CCOC(=O)NC(Nc1ncccn1)C(Cl)(Cl)Cl (stereo not given) [Apcin]
inactive: A549-ACTB-RAB5A 0 | A549-CANX-COX4 0 | A549-GM130-SQSTM1 0 | A549-TP53BP1-CLTA 0 | A549-TUBA1B-RELA 0 | HepG2-ACTB-RAB5A 0 | HepG2-CANX-COX4 0 | HepG2-GM130-SQSTM1 0 | HepG2-TP53BP1-CLTA 0 | HepG2-TUBA1B-RELA 0 | WPMY1-ACTB-RAB5A 0 | WPMY1-CANX-COX4 0 | WPMY1-GM130-SQSTM1 0 | WPMY1-TP53BP1-CLTA 0 | WPMY1-TUBA1B-RELA 0

C/N=C(\NC#N)NCCSCc1nc[nH]c1C [cimetidine]
inactive: A549-ACTB-RAB5A 0 | A549-CANX-COX4 0 | A549-GM130-SQSTM1 0 | A549-TP53BP1-CLTA 0 | A549-TUBA1B-RELA 0 | HepG2-ACTB-RAB5A 0 | HepG2-CANX-COX4 0 | HepG2-GM130-SQSTM1 0 | HepG2-TP53BP1-CLTA 0 | HepG2-TUBA1B-RELA 0 | WPMY1-ACTB-RAB5A 0 | WPMY1-CANX-COX4 0 | WPMY1-GM130-SQSTM1 0 | WPMY1-TP53BP1-CLTA 0 | WPMY1-TUBA1B-RELA 0
